# Assay results from ChEMBL document CHEMBL3433997, “St. Jude Leishmania screening dataset” (2016).
# Molecular target: Glucose transporter (Leishmania mexicana) (UniProt O61059)
# Test: ST_JUDE_LEISH: Cytotoxicity at 2uM final concentration against transgenic Leishmania Mexicana promastigotes LmGT2 that are glucose transport deficient and complemented with the L. Mexicana glucose transporter 2. Activity is measured by DNA content using SYBR green in vitro
# Assay type: functional
row,Compound,inhibition
1,CN1CCCN(Cc2cccc(-c3cccc(NS(=O)(=O)c4cccc5cccnc45)c3)c2)CC1,2.53%
2,c1cc(-c2cc3ccc(C4=NCCN4)cc3[nH]2)ccc1C1=NCCN1,0.39%
3,OC(CNCCCc1ccccc1)c1cc(OCc2ccccc2)cc(OCc2ccccc2)c1 (stereo not given),1.79%
4,Cc1nc2ccccc2n1C1CC2CCC(C1)N2CCCC1(c2ccccc2)CCN(C(=O)OCc2ccccc2)CC1 (stereo not given),2.57%
5,CC1CCCC(Nc2noc(-c3sccc3Br)n2)C1 (stereo not given),-2.55%
6,CN(C)c1ccc(-c2ccc(C(=O)NC3CCN(Cc4ccc5c(c4)OCCO5)CC3)s2)cc1,3.8%
7,COc1cc2nc(NCCc3ccccc3)nc(NCc3nccs3)c2cc1OC,0.04%
8,N=C1N=C(N)NCN1OCc1ccc(Cl)c(Cl)c1,-0.31%
9,COc1cc2c(cc1O)[C@@H]1[C@H](O)[C@@H](O)C=C3CCN(C2)[C@H]31,1.58%
10,CS(=O)(=O)c1cccc(-c2cnc3[nH]cc(-c4ccc(CCC(=O)O)cc4)c3c2)c1,0.31%
11,COc1ccc(-c2cccc(NC(=O)c3cccc(F)c3)c2)cc1CN1CCCN(C)CC1,-0.49%
12,CN1CCN(CCCN(Cc2ccc(-c3ccc(CNC4CCCC4)cc3)cc2)C(=O)CCC2CCCC2)CC1,5.69%
13,CC(=O)Oc1c(C2CCN(CCCCNC(=O)c3ccc(NC(=O)c4ccc(Cl)cc4)cc3)CC2)ccc2c1CCCC2,3.9%
14,CN(C(=O)C(C)(C)Oc1ccc(Cl)cc1)C1CCN(CCCCCNC(=O)/C=C/c2ccc(Cl)c(Cl)c2)CC1,0.52%
15,COc1cc(-c2nc(-c3ccncc3)c(-c3ccc4c(c3)CCC4=NO)[nH]2)ccc1OCCN1CCCCC1,2.76%
16,O=C(c1ccc(O)c(-c2cc(Cl)cc(Cl)c2)c1)N(CCO)CCO,3.14%
17,CCCc1cc(=O)oc2cc(OC)c(C(=O)CC(C)C)c(OC)c12,6.92%
18,COc1ccc(C2C(C(=O)OC3CCCCC3)=C(C)NC3=C2C(=O)CCC3)cc1Br (stereo not given),1.36%
19,c1cc(-c2ccc(CNCCc3ccncc3)cc2)cc(-c2nc3ccccc3[nH]2)c1,3.55%
20,O=C(n1c(-c2cc3ccccc3n2C(=O)C(F)(F)F)cc2ccccc21)C(F)(F)F,-0.64%

row,Compound,inhibition
1,CCOc1cc(Br)c(C(C)NC(=O)c2cccc(OC)c2)cc1OCC (stereo not given),-0.19%
2,CC(=O)CCc1ccc(OCCN(Cc2ccccc2C(F)(F)F)c2ccc(C#N)c(C(F)(F)F)c2)cc1,2.73%
3,Cc1nc(-c2nc(NCCc3cnccn3)ncc2-c2ccsc2)sc1C,-2.39%
4,COCc1ccc(CN2CCC(C(=O)Nc3ccc(-c4nc5ccccc5[nH]4)cc3)CC2)o1,5.81%
5,Cc1ccc(Oc2cnn(C)c(=O)c2Nc2cccc(C(=O)NCCc3ccccn3)c2)c(C)c1,3.26%
6,CC(=O)Oc1cc(OCc2ccccc2)c(OC(C)=O)c(OCc2ccccc2)c1,-0.19%
7,O=C(Nc1ccc(-c2nc3ccccc3[nH]2)cc1)c1cccc(S(=O)(=O)N2CCCC2)c1,5.05%
8,Cc1cc(Nc2cccc(Cl)c2)nc2ccc(NC(=O)c3ccc(=O)[nH]c3)cc12,3.64%
9,COc1ccccc1N1CCN(CCCCNC(=O)c2ccc(NC(=O)c3cc4ccccc4o3)cc2)CC1,0.06%
10,Cc1cc(N2CCC(NS(=O)(=O)c3cccc4cccnc34)CC2)nc(Nc2cccc(C#N)c2)n1,44.4%
11,Cn1c(-c2ccccc2)cc2c3c(=O)cc(C(F)(F)F)[nH]c3ccc21,14.1%
12,COc1ccc(Br)cc1/C=C/C(=O)Nc1ccc2c(c1)CCCN(C)C2,3.56%
13,OC1CCCN(Cc2cccc(-c3ccc(-c4nc5cc(F)ccc5[nH]4)cc3)c2)C1 (stereo not given),4.6%
14,COc1ccc(NC(=O)Nc2ccc(-c3cccc(-c4nc5cccc(C)c5[nH]4)c3)cc2)cc1,-0.2%
15,c1ccc(Oc2ccc(Nc3nncc4ccccc34)cc2)cc1,-4.56%
16,CCCN(CCC)S(=O)(=O)c1ccc(C(=O)Nc2nc3ccc(-c4cc(=O)[nH]c(Nc5ccccc5Cl)n4)cc3[nH]2)cc1,4.26%
17,COc1ccc(CC(=O)Nc2ccc(Nc3nc(C)cc(N(C)C)n3)cc2)cc1,1.53%
18,CCc1nc(N)nc(N)c1-c1ccc(F)c(F)c1,3.74%
19,O=C(C(=O)c1ccc(Nc2ccnc3cc(-c4ccccn4)ccc23)cc1)c1ccccc1,-2.63%
20,COc1ccc(-c2nc(NC(=O)Cc3ccc4c(c3)OCCO4)sc2C)cc1,5.29%
